Avidin bead fluor: green autofluorescence of compounds with avidin beads – biophysical, 488/530 nm, flow cytometry, artefact control, profiling panel. compound fluorescence 488/530 nm; stronger effect = higher value. fluorescence (KMESF) at 10 µM. 0.38% of 220,000 active. AID 1775, 2009; in the data active means fluorescence above about 47
RGS4-Gao reg: modulators of RGS4 binding to Galphao, primary screen, biochemical, multiplexed bead flow cytometry | binding response (% of control), % at 10 µM | actives lie on both sides | 0.33% of 220,000 active; in the data active means binding response below about 49% or above about 150%; inactive means in between;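 further: fluorescent Galphao activated with aluminum fluoride binding bead-coupled RGS4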
Target sequence (P09471 whole entry, looked up): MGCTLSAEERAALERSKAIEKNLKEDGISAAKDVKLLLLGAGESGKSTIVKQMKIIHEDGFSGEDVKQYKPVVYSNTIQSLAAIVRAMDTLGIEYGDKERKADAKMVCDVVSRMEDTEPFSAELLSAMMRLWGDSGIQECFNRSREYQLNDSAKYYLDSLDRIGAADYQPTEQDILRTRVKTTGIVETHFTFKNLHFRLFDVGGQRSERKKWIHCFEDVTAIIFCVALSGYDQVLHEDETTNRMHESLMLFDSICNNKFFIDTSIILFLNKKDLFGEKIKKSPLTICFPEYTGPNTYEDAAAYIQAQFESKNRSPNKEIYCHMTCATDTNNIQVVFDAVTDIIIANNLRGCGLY
GSH bead fluor: compound fluorescence on glutathione beads, profiling panel, artefact control, biophysical, 488/530 nm, flow cytometry | AID 1776, 2009 | GSH beads flow cytometry, compound fluorescence 488/530 nm; stronger effect = higher value | fluorescence (KMESF) at 10 µM | 0.25% of 190,000 active; in the data active means fluorescence above about 89;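 further: glutathione beads carrying GST-tagged Bcl family fusion proteins plus one bare bead set; values are compound well signal with DMSO vehicle wells as background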
RGS16-Gao: modulators of RGS16 binding to Galphao, primary screen, biochemical, human proteins, multiplexed bead flow cytometry | Regulator of G-protein signaling 16 (Homo sapiens) + Guanine nucleotide-binding protein … | bead-based flow cytometry RGS16-Galphao binding, fluorescence; actives lie on both sides | binding response (% of control), % at 10 µM | 0.38% of 220,000 active | AID 1441, 2008; call rule not given here;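 further: Galphao activated by GDP with aluminum fluoride before binding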
Target sequence (O15492 whole entry, looked up): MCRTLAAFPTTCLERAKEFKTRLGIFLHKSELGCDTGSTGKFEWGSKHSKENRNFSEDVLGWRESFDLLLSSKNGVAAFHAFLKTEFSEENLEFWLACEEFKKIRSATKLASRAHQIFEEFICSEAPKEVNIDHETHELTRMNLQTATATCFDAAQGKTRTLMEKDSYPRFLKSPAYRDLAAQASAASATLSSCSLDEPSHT
Target sequence (P09471 whole entry, looked up): as the sequence (P09471 whole entry, looked up) above
RGS8-Gao reg: RGS8-Galphao binding modulators, primary screen, biochemical, multiplexed bead flow cytometry. 0.34% of 220,000 active. response (percent of control binding), % at 10 µM. AID 1423, 2008. actives lie on both sides. Guanine nucleotide-binding protein G(o) subunit alpha (Homo sapiens), P09471; in the data active means response below about 60% or above about 140%; inactive means in between;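 further: Galphao activated as the GDP aluminium fluoride complex binding bead-coupled RGS8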
RGS7-Gao reg: RGS7-Galphao binding modulators, primary screen, biochemical, multiplexed bead flow cytometry; Guanine nucleotide-binding protein G(o) subunit alpha (Homo sapiens), P09471; AID 1439, 2008; 0.35% of 220,000 active; binding response (% of control), % at 10 µM; actives lie on both sides; in the data active means binding response below about 49% or above about 150%; inconclusive means no clear call, values can overlap the other calls; inactive means in between;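 further: fluorescent Galphao held in activated GDP-AlF4 state binding bead-coupled RGS7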
* = called active by the depositor; ? = inconclusive; nt = not tested or not shown; ! = a repeat was not active; [ ] = another dose, or the depositor's remark. Shown are actives, neighbours in structure and some others; about 1.2% of the full set was active somewhere.

SMILES	Avidin bead fluor	RGS4-Gao reg	GSH bead fluor	RGS16-Gao	RGS8-Gao reg	RGS7-Gao reg
COc1ccc(/C=C/C(=O)c2ccccc2O)cc1	69*	159.0*[activator]	17	107.4	103.2	148.4
CN1C(=O)NC(c2cccc(O)c2)C(C(=O)c2cccs2)C1(O)C(F)(F)F (stereo unspecified)	28	99.8	19	99.8	100.7	103.2
Cc1ccccc1Nc1nc(N)nc(CSc2n[nH]c(N)n2)n1	6	106.7	nt	104.8	99.8	?
O=c1c(-c2ccnn2-c2ccccc2F)cnc2n1CCS2	7	101.3	249*	96.9	101.4	101.8
CCC(C)[C@H]1CN=C(N)N1CCc1cc(C(F)(F)F)cc(C(F)(F)F)c1 (stereo partly specified)	9	93.6	nt	92.0	96.8	?
O=S(=O)(O)c1nc2ccccc2n1Cc1ccccc1	30	97.0	13	98.0	98.6	99.5
CC(=O)Nc1ccc(NC(=O)COc2cccc3c2OC(C)(C)C3)cc1	58*	99.0	7	97.1	99.0	110.9
Cc1cc(C)cc(OCC(=O)NNC(=O)CCC(=O)NCc2ccccc2)c1	3	98.5	152*	94.3	97.6	99.4
O=C1c2ccncc2C(=O)N1CO	-3	-31.1*	11	-19.9*	8.6*	-10.4*
Cc1nc(SCC(=O)O)c2oc3ccccc3c2n1	8	99.8	25	132.3	102.8	98.1
COc1ccc(NC(=O)Cn2cc(S(=O)(=O)Cc3ccccc3)c3ccccc32)c(OC)c1	8	93.1	12	92.8	96.4	89.6
Cc1ccc(-n2c(C)c([N+](=O)[O-])c3ccc(O)c(CN(C)C)c32)cc1	8	104.3	12	104.6	103.0	105.3
CC(=O)Nc1ccc(NC(=O)c2cccc3c2-c2ccccc2C3=O)cc1	99*	109.4	8	115.1	107.5	140.3
O=C(NCCCN1CCN(Cc2ccccc2)CC1)C1CCN(S(=O)(=O)N2CCC3(CC2)OCCO3)CC1	12	92.8	18	91.8	93.8	?
O=C(CCCCn1c(=O)[nH]c2ccccc2c1=O)NCCc1c[nH]c2ccccc12	7	102.7	14	90.8	96.5	100.9
Cn1c(=O)cc(SCC(=O)N2CCCC2)c2ccccc21	6	97.7	38	93.9	100.8	101.2
COc1ccc(/C=N/Nc2nc(Nc3ccccc3)nc(N3CCCC3)n2)cc1	78*	98.0	24	107.0	107.6	124.7
Cc1cccc(C)c1N1CCc2cn[nH]c21	48*	102.5	12	100.0	95.7	102.0
Cc1cc(C)c[n+](-c2nc3ccccc3nc2C(=C=[N-])C#N)c1	24	83.4	238*!	86.6	95.0	100.5
CC1NC(=O)NC1CCCCC(=O)O (stereo unspecified)	4	102.3	243*	55.4	95.4	102.4
CCOc1ccccc1NC(=O)N1CCN(S(C)(=O)=O)CC1	9	97.2	18	95.9	101.1	94.6
Cc1ccc2oc(C(=O)NCc3ccc4c(c3)OCO4)c(C)c2c1	7	100.8	10	100.5	101.2	99.8
COc1cc(/C=N/NC(=O)C[n+]2ccccc2)cc(OC)c1OC(C)=O	11	86.0	nt	86.3	94.6	?
COc1cccc(NC(=O)NCCc2ccc(Cl)cc2)c1	10	96.0	19	95.7	94.9	95.1
CCN(CC)S(=O)(=O)c1cccc(C(=O)OCC(=O)NC(C)c2ccccc2)c1 (stereo unspecified)	12	102.0	22	101.4	103.1	102.3
SMILES	Avidin bead fluor	RGS4-Gao reg	GSH bead fluor	RGS16-Gao	RGS8-Gao reg	RGS7-Gao reg
O=C(NN1C(=O)c2ccccc2C1=O)c1ccc2c(c1)C(=O)N(CC1CCCO1)C2=O (stereo unspecified)	52*	112.5	nt	110.5	103.7	?
CCn1c(SCC(=O)N2CCCCC2C)nnc1-c1ccc(S(=O)(=O)N2CCN(C)CC2)cc1 (stereo unspecified)	7	109.9	264*	131.7	110.1	107.0
CCCn1c(N2CCOCC2)nc2c1c(=O)[nH]c(=O)n2C	60*	105.0	36	96.9	96.2	119.1
Cc1nn(C(C)C(=O)N2CCN(c3ccccn3)CC2)c(=O)c2cc3occc3n12 (stereo unspecified)	47*	107.2	18	125.5	106.3	110.2
Cc1nc(N2CCN(c3ccccc3)CC2)[nH]c(=O)c1Cc1cccc2ccccc12	197*	113.9	23	93.7	95.8	148.1
C=CCNc1nc(Nc2ccc(OC)cc2OC)nc(OCC)n1	75*	113.6	26	108.5	101.5	137.4
COc1cccc2sc(NC(=O)c3ccc(Br)s3)nc12	7	86.9	265*	92.2	90.7	86.8
Cc1ccc(-n2ncc3c(=O)[nH]c(SCC(=O)N4CCCC4)nc32)cc1C	7	101.7	18	106.4	103.2	101.6
CC(C)(C)c1cc(C(=O)Nc2ccccc2)ccn1	4	88.1	103*	92.7	97.6	94.9
O=C(COC(=O)c1ccncc1)NCc1ccccc1	16	99.2	27	101.3	99.5	98.6
CCOC(=O)C1(CCCc2ccccc2)CCN(C(=O)C2=C(C)OCCO2)CC1	3	97.6	9	96.5	103.0	98.5
c1coc(CNC2CCCCC2)c1	6	96.4	14	90.8	92.7	95.4
CCC(C)(C)n1nnnc1CN1CCN(c2ccc(OC)cc2)CC1	9	101.9	13	99.4	96.8	107.3
C[C@@]12CC(=O)NC1N(C(=O)c1ccccc1)C(c1ccccc1OC(=O)c1ccccc1)C2 (stereo partly specified)	7	99.7	250*	105.1	99.8	103.0
CCOC(=O)/C=C1\SCC(=O)N1Cc1nnc(-c2ccccc2Br)o1	50*	97.9	22	97.6	97.9	101.2
COCC(=O)N(Cc1nc2sc(C)c(C)c2c(=O)[nH]1)C1CCCCC1	7	105.7	nt	103.5	103.0	?
COc1cc2[nH]c(=O)n(CCCCCC(=O)NCCc3c[nH]c4ccccc34)c(=O)c2cc1OC	49*	104.6	9	99.8	100.5	110.2
CC1CC2(CCCCC2)N2C(=O)C(=O)c3cccc1c32 (stereo unspecified)	3	41.1*	12	28.3	43.5*	29.2*
COc1ccccc1-c1nnc(SCC(=O)Nc2ccc(S(N)(=O)=O)cc2)n1N	7	95.7	nt	97.2	96.1	?
c1ccc2c(c1)CCCC2NC1=NCCC1 (stereo unspecified)	11	105.0	256*	105.8	100.2	105.2
Cc1cc(C)n(C(=O)c2c([N+](=O)[O-])c(C)nn2C)n1	6	92.6	150*	97.9	99.2	96.3
